In PubChem BioAssay (NCI):
Compounds without any hit were thinned out: in the full panel of roughly 83,000, 20% have a hit.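 Each cell line was grown in a 96-well plate and treated with one concentration of compound for 48 hours. Values below 10 were considered active.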 Unmarked numbers belong to inactive results. Activity calls are given as the source filed them.

These compounds were tested on OVCAR-5 ovarian (assay: NCI-60 one-dose screen, 48 h (100 = growth as untreated, 0 = no growth, -100 = all killed)). Details: 10 µM unless noted.

| Compound | growth |
| --- | --- |
| c1c[nH]c(CNC2CCCCC2)c1 | 101% |
| COc1ccc2c(c1)CCCN2c1c2ccccc2nc2ccccc12 | 28.3% |
| CC/C=C/C/C=C/C/C=C/C/C=C/C/C=C/C/C=C/CCC(=O)Nc1ccn([C@@H]2O[C@H](CO)[C@@H](O)C2(F)F)c(=O)n1 | 50.1% |
| Cc1ccc2nc(NC(=O)CSc3nc(-c4ccccc4)c(C#N)c(=O)n3Cc3ccccc3)sc2c1 | 108% |
| NNC(=O)c1nc(N)n(-c2ccc(S(N)(=O)=O)cc2)n1 | 101% |
| O=C(CC(SCc1ccccc1)c1ccccc1)c1ccccc1 (stereo not given) | 98.4% |
| COC1=C(OC)C(=O)C(OC)=C(OC)C1=O | 108% |
| COC(=O)CCC1=C(C)C2=NC1=CC1=NC(=CC3=NC(=Cc4[nH]c(/c(=C(/C)O)c4C)=C2)C(C(C)=O)=C3C)C(C)=C1CCC(=O)OC | 111% |
| CC1=CN2C(=O)C3C4=C(CCCC4)SC3N=C2CN1c1c(C)cccc1C (stereo not given) | 94% |
| O=C(Nc1cccc(Oc2nnc(Cl)c3ccccc23)c1)Nc1ccc(Cl)c(C(F)(F)F)c1 | -7.38% (active) |
| CN1CCN(CCCOc2ccc3nc(Nc4ccc(F)c(F)c4)ccc3c2)CC1 | 41% |
| COc1ccccc1NC(=O)N/C(N)=N/c1nc2ccccc2s1 | 34.8% |
| Cc1ccc(Nc2nc(N)nc(CSCC(=O)NN)n2)cc1 | 103% |
| CC1CC(C(C)(C)C)C(=O)C(C(C)(C)C)C1 (stereo not given) | 99.6% |
| O=C(O)c1ccc2c(c1Cl)C(=O)c1ccccc1C2=O | 102% |
